Compound activity deposited in PubChem by National Center for Advancing Translational Sciences (NCATS).
NS1 function inh – inhibitors of influenza NS1 protein function; Potency, µM (highest dose often 46.1 µM); 270,000 compounds, 0.4% hits; calls by dose curve; also: actives are rising curves; nearly all actives have a fitted effect of over 50% in size
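A cell-based growth assay was used: compounds that relieve NS1-induced slow growth of budding yeast raise OD600. Assay medium was yeast nitrogen base with ammonium sulphate and -URA supplement, pH 6.0, with 2% galactose.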
Pf growth 96h – P. falciparum growth inhibition at 96 hour, primary screen for plastid delayed-death inhibitors; 320,000 compounds, 6.9% hits; P. falciparum luciferase reporter growth, 96 h; AID 504834; Potency, µM (highest dose often 28.7 µM), most hits filed as inhibitors
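P. falciparum expressing integrated firefly luciferase grown in erythrocytes (2% hematocrit, 0.05% parasitemia final) with compounds for 96 hours at 37 C, 5% CO2. Growth inhibition read as loss of luminescence after adding luciferase detection reagent.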
Shiga inhibitor – Shiga toxin inhibition; Vero cells, Shiga toxin protein synthesis inhibition reporter; inhibition, % at 38.7 µM; 290,000 compounds, 9.2% hits; AID 2315; in the data active = inhibition mostly above about 28%, no sharp cut-off; inactive = mostly below about 43%
CHX counter – counter-screen hit for Shiga toxin inhibitors, cycloheximide. cell reporter, cycloheximide protein synthesis inhibition counterscreen. max response, %. 300,000 compounds, 12% hits. AID 2314; in the data active = max response mostly above about 13%, no sharp cut-off; inactive = mostly below about 14%; also: read at 38.3 µM for the half of the compounds with a filed dose
Pf growth 48h – P. falciparum growth inhibition at 48 hours (one generation) | P. falciparum luciferase growth in erythrocytes, 48 h | Potency, µM (doses to about 28.7 µM), most hits filed as inhibitors | 310,000 compounds, 5.9% hits | AID 504832
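Here the parasites carry a stable luciferase gene and grow inside erythrocytes in Albumax-based RPMI medium with compound for one erythrocytic cycle. Activity is scored as loss of luminescent signal.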
SARS PLP yeast – blocks SARS-CoV papain-like protease in a yeast assay; S. cerevisiae expressing SARS-CoV PLpro, growth rescue; Potency, µM (doses to about 32.9 µM), hits mostly activators; 330,000 compounds, 0.19% hits; AID 485353; calls by dose curve; also: nearly all actives have a fitted effect of over 55% in size
Numbers stand for hits; i = inactive; ? = inconclusive; nt = no result given; [ ] = another dose, or the depositor's remark. This is a sample that favours compounds with a hit; in the whole collection about 21% have one here. Unless noted, calls follow the shape of the dose curve; as a rule, active = well fitted inhibition curve with a large enough effect; inconclusive = small, poorly fitted or top-dose-only effect, or another doubt; inactive = no such curve, though single readings can be large or run the other way.

SMILES	NS1 function inh	Pf growth 96h	Shiga inhibitor	CHX counter	Pf growth 48h	SARS PLP yeast
Cc1cc(C)n2nc(SC(C)C(=O)N3CCC4(CC3)OCCO4)nc2n1 (configuration not stated)	i	i	i	i	2.6µM	i
CCCCn1cnc2c(c(-c3ccccc3)c(-c3ccccc3)n2Cc2ccco2)c1=N	i	2.3µM	i	i	4.1µM	i
O=C(/C=C/c1cccc(Cl)c1)NNC(=O)c1ccncc1	nt	i	nt	nt	i	i
Cc1ccc(C2=Nc3ccccc3SC(c3cccc([N+](=O)[O-])c3)C2)cc1 (configuration not stated)	i	?	70	35	i	i
O=[N+]([O-])c1cc(C(F)(F)F)ccc1NC1CCN(Cc2ccccc2)CC1	i	i	i	i	7.4µM	i
O=C1Cn2c(nc3ccccc32)-c2ccccc2N1	i	i	i	i	i	i
O=[N+]([O-])c1ccc2c(c1)S(=O)(=O)C=C2	nt	nt	i	i	nt	nt
Cc1cc(/C=C(\C#N)C(=O)NCc2cccs2)c(C)[nH]1	i	i	i	16	i	i
Cc1cccc(CCNS(=O)(=O)c2ccc3c(c2)CCN3C(=O)CCC(=O)O)c1	i	?	i	i	i	i
COc1ccc(NC(=O)Nc2ccc(Br)c(C)c2)cc1	i	i	31	i	i[5.75 µM]	i
CN(C)S(=O)(=O)NCCNc1ccc(C(F)(F)F)cc1[N+](=O)[O-]	i	?	i	12	i	i
O=C(CSCC(=O)N1CCCCC1)Nc1nc(-c2cccs2)cs1	i	i	i	20	nt	i
N=c1c2c(-c3ccccc3)c(-c3ccccc3)n(Cc3ccco3)c2ncn1Cc1ccco1	i	?	i	i	3.7µM	i
CN(C)c1ccc(NC(=O)c2sc(SCC(=O)Nc3ccc(Br)cc3)nc2N)cc1	i	i	i	i	i	i
COc1ccc(SCC(Cc2ccccc2)N2CCN(CCc3ccccc3)CCC2=O)cc1 (configuration not stated)	nt	nt	i	i	nt	nt
O=C(O)c1cc2ccc3cccc4ccc(c1)c2c34	i	i	i	i	nt	i
Cc1cc(C(=O)NC2CCCCC2)c(C)n1-c1ccc(F)cc1	i	i	77	46	i	i
COc1ccc(S(=O)(=O)N2CC(O)CC2C(=O)Nc2cccnc2)cc1 (configuration not stated)	i	i	i	i	i	i
CC(C)(C)OC(=O)NCc1ccc(CNC(=O)c2[nH]cnc2C(=O)N[C@@H](Cc2ccccc2)C(=O)OC(C)(C)C)cc1	?	?	i	i	10µM	i
COc1ccc(-n2c(C)cc(C(=O)CN3CCC(C)CC3)c2C)cc1	nt	i	i	37	i	i
O=C(Nc1ccc(Br)cc1)N1C[C@H]2C[C@@H](C1)c1cccc(=O)n1C2	i	?	i	i	i	?
O=c1c2cnn(-c3ccccc3)c2ncn1Cc1ccco1	i	i	i	i	nt	i
C[C@H](NC(=O)c1nc[nH]c1C(=O)N[C@@H](Cc1ccccc1)C(=O)OC(C)(C)C)c1ccccc1	?	?	i	i	3.3µM	i
CC1CCN(C(=O)c2ccc(N3CC4CC(C3)c3cccc(=O)n3C4)c([N+](=O)[O-])c2)CC1 (configuration not stated)	i	2.3µM	i	i	i	i
CC1CCCN(C(=O)c2ccc(N3CC4CC(C3)c3cccc(=O)n3C4)c([N+](=O)[O-])c2)C1 (configuration not stated)	i	i	i	i	i	i
SMILES	NS1 function inh	Pf growth 96h	Shiga inhibitor	CHX counter	Pf growth 48h	SARS PLP yeast
COC(=O)Nc1nnc(-c2ccc(OC)cc2)s1	i	i	101	30	i	i
O=C(c1cn(-c2ccccc2)nc1-c1cccnc1)N1CCN(S(=O)(=O)c2cccc(F)c2)CC1	nt	?	nt	nt	?	i
COc1ccc(NC(=O)Nc2cc(C(=O)O)ccc2N2CC3CC(C2)c2cccc(=O)n2C3)c(OC)c1 (configuration not stated)	?	i	i	i	i	i
CCC(Cc1ccccc1)NC(=O)C1CC1 (configuration not stated)	i	?	i	i	i	i
O=C(/C=C/c1ccco1)Oc1ccc(C(=S)N2CCOCC2)cc1	nt	i	i	35	i	i
C[N+]12CCC(CC1)C(C(O)(c1cccc(Cl)c1)c1cccc(Cl)c1)C2 (configuration not stated)	i	2.9µM	i	i	13µM	i
COc1ccc(OC)c(NC(=O)CSc2nnc(-c3cccnc3)s2)c1	nt	i	i	i	i	i
O=C(CC(Nc1cccc(Cl)c1Cl)C(=O)OCC(=O)c1cccs1)c1ccccc1 (configuration not stated)	i	?	i	i	i	i
CCOC(=O)N1CCN(C(=O)CSCC(=O)Nc2nc(-c3ccccc3)cs2)CC1	i	i	30	i	i	i
O=C(Nc1ccc(Cl)cc1)N1CC2CC(C1)c1cccc(=O)n1C2 (configuration not stated)	i	i	i	28	i	i
CN(C)S(=O)(=O)c1ccc(Cl)c(NC(=O)COC(=O)c2cc(-c3ccccc3)nc3ccccc23)c1	?	i	i	i	i	i
CS(=O)(=O)NCCNc1ccc(C(F)(F)F)cc1[N+](=O)[O-]	i	i	i	i	i	i
CN(C)c1ccc(NC(=O)c2sc(SCC(=O)Nc3nccs3)nc2N)cc1	i	i[5.75 µM]	109	33	i	i
CC(C)(C)OC(=O)NCc1ccc(CNC(=O)c2[nH]cnc2C(=O)NCC(=O)OCc2ccccc2)cc1	i	i	i	i	i	i
O=c1[nH]c(=O)n(Cc2ccccc2)c(O)c1C=NCCCn1ccnc1	i	i	i	i	i	i
Cc1ccccc1OCCNc1cc(N2CCNCC2)ccc1[N+](=O)[O-]	i	i	i	i	?	i
Cc1ccc(SC(C)C(=O)N2CCN(c3ccccc3)CC2)cc1 (configuration not stated)	i	8.3µM	i	i	i	i
O=C(C1CCCO1)N1CCN(S(=O)(=O)c2cc(C(F)(F)F)ccc2Cl)CC1 (configuration not stated)	nt	i	nt	nt	i	i
Cc1ccc(C(=O)Nc2cccc(C(F)(F)F)c2)cc1NC(=O)c1c[nH]c2cc(C(F)(F)F)ccc2c1=O	nt	nt	nt	nt	nt	i
Cc1cn(-c2cc(C(=O)Nc3ccc(C)c(NC(=O)C(=O)c4c[nH]c5ccccc45)c3)cc(C(F)(F)F)c2)cn1	i	?	i	i	1µM	i
O=C(Nc1cccnc1)c1sc2cccc(F)c2c1Cl	i	?	47	38	i	i
COc1ccccc1C1=NOC(C)(c2sc(-c3ccc(Cl)cc3)nc2C)C1 (configuration not stated)	i	i	31	20	i	i
